Cruzain noTriton = inhibitors of Trypanosoma cruzi cruzain without detergent | P25779 | purified cruzain, Z-FR-AMC fluorescence, no detergent | Potency, µM, actives largely listed as inhibitors | 200,000 compounds, 2.3% hits | AID 1476; further: nearly all actives have a fitted effect of over 40% in size
Target sequence (P25779 123-467 limits assumed): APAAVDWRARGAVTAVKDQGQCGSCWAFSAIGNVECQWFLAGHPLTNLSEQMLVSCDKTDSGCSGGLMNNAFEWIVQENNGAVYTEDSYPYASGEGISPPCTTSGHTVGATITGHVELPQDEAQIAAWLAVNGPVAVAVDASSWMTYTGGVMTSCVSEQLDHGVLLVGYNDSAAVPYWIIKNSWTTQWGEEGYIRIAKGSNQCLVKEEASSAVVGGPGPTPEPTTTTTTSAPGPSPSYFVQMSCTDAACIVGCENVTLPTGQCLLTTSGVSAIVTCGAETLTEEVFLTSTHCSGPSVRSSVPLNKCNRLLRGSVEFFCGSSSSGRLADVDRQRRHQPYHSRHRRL
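Purified cruzain at 1.5 nM, pre-incubated 15 min with compound at room temperature in 100 mM sodium acetate pH 5.5, 5 mM DTT, 0.00005% Triton X-100. Reaction started with 2 uM Z-FR-AMC; AMC fluorescence increase over 60 s gives rate.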
Cruzain inh Det = inhibitors of Trypanosoma cruzi cruzain with detergent. 200,000 compounds, 0.43% hits. P25779. Potency, µM, most hits filed as inhibitors. purified cruzain, Z-FR-AMC fluorescence, 0.01% Triton. AID 1478; further: nearly all actives have a fitted effect of over 40% in size
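Compounds were screened in titration against cruzain (1.5 nM) with 0.01% Triton X-100 to counter colloidal aggregation. Activity was the AMC fluorescence increase over 60 s after adding 2 uM Z-FR-AMC at pH 5.5.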
Numbers stand for hits; – = inactive; ? = inconclusive. A selection: hits, their analogues and other compounds. The true share with any hit is near 2.6%. The call rests on the fitted dose curve; in most records, active means well fitted curve in the direction sought with a large enough effect; inconclusive means small, poorly fitted or top-dose-only effect, or another doubt; inactive means no such curve, though single readings can be large; an effect the other way counts as inactive or inconclusive.

SMILES	Cruzain noTriton	Cruzain inh Det
Cc1ccc(S(=O)(=O)NCC(c2ccc(N(C)C)cc2)N2CCc3ccccc32)cc1 (stereo unspecified)	–	–
O=C(Nc1nc(-c2ccccc2)c(-c2ccccc2)s1)c1ccc(S(=O)(=O)N2CCCC2)cc1	?	–
CCSc1nnc(NC(=O)COc2ccccc2)s1	?	–
CCOc1ccc(CCNC(=O)C2CCN(C(=O)N3CC(CC)Oc4ccccc43)CC2)cc1 (stereo unspecified)	–	–
COc1ccc(-c2nc3ccc(C(=O)NCc4ccccc4)cc3nc2-c2ccc(OC)cc2)cc1	–	–
CN(C)c1ccc(CNC(=O)C(Cc2ccccc2)NS(=O)(=O)c2ccc3c(c2)oc(=O)n3C)cc1 (stereo unspecified)	–	–
Cc1nc(NC(=O)COC(=O)CCS(=O)(=O)c2ccccc2Cl)c(Cl)cc1Cl	–	22.4µM
Cc1cccc(C)c1NC(=O)Cn1cnc2c(=O)n(C)c(=O)n(C)c21	–	–
Clc1ccc(-c2nnc(-c3ccc(Br)cc3)c(N3CCSCC3)n2)cc1	20µM	–
COc1ccccc1N(C(=O)c1cncc(Br)c1)c1nc(-c2ccc(C)cc2)cs1	13µM	–
O=C(Nc1ccc(SC(F)F)cc1)c1cc(-c2ccc3c(c2)OCCO3)on1	7.9µM	–
CCc1c(C)sc2c1CCN(C(=O)Nc1ccc(F)c(Cl)c1)C2c1ccc(F)cc1 (stereo unspecified)	10µM	–
CN(C)c1cccc(C(=O)OCc2cc(=O)oc3cc(O)ccc23)c1	–	–
CCc1ccc(NC(=O)Cn2c(=O)n(CCCC(=O)NCc3ccccc3Cl)c(=O)c3ccccc32)cc1	–	–
O=C(CCC(=O)OCC(=O)c1ccc(-c2ccccc2)cc1)Nc1cccc(Cl)c1	25µM	–
CCOC(=O)c1sc2ncn(CC(=O)Nc3ccc(N(C)C)cc3)c(=O)c2c1C	–	–
Cc1ccc(NC(=O)CN2CCN(c3ccccc3F)CC2)cc1F	–	–
O=c1oc2ccccc2cc1-c1nc(-c2cccc(Cl)c2)cs1	–	–
COc1ccccc1NC(=O)c1ccc2nc(-c3ccccc3)c(-c3ccccc3)nc2c1	31.6µM	–
CC(C)CNC(=O)COC(=O)CNC(=O)c1cc(Cl)cc([N+](=O)[O-])c1	7.9µM	10µM
Cc1cc(C)cc(NC(=O)Cn2cc(C(=O)c3ccccc3)c(=O)c3ccc(C)nc32)c1	–	–
COc1ccc(NC(=O)CSc2nc3ccccc3cc2Cc2ccccc2)cc1	?	–
COc1cc(NC(=O)CSc2nc3ccccc3cc2Cc2ccccc2)cc(OC)c1	32µM	–
Cc1cc(Br)ccc1NC(=O)C(NS(=O)(=O)c1cccs1)c1ccccc1 (stereo unspecified)	?	–
CCN(CC)CCCNC(=O)CN1N=C(c2ccccc2)CCC1=O	–	–
SMILES	Cruzain noTriton	Cruzain inh Det
Cc1cc(=O)n(C(C)C(=O)N2CCCc3ccccc32)c2c1c(C)nn2-c1ccccc1 (stereo unspecified)	?	–
CC1CCCN(CCC(=O)c2ccc(Br)cc2)C1 (stereo unspecified)	5µM	?
CC1=Nc2cc(C(=O)NCc3ccccc3Cl)ccc2Sc2c(C)ccc(C)c21	32µM	–
CCOC(=O)CSc1nc(-c2ccc(OC)cc2)cc(C(F)(F)F)c1C#N	–	–
COc1cc(OC)cc(C(=O)NC(=S)Nc2cc3oc4ccccc4c3cc2OC)c1	4µM	–
CCOC(=O)c1cc(OC(=O)c2ccccc2F)n(-c2ccccc2)n1	–	–
Cc1ccc(-c2nc3ccccc3o2)cc1NC(=S)NC(=O)c1cccs1	?	–
COc1ccc(C2C(C#N)=C(N)N(c3cccnc3)C3=C2C(=O)CCC3)cc1Cn1cc([N+](=O)[O-])cn1 (stereo unspecified)	–	–
CN1CCN(c2ncnc3ccc(-c4ccccc4Cl)cc23)CC1	–	–
O=C1NN(c2ccccc2)C(=O)/C1=C\c1cccc(OC(=O)c2cccs2)c1	?	–
CCCCNC(=O)CSc1nc2ccccc2nc1Cc1ccc(Cl)cc1	–	–
COc1ccc(/C=C2/C(=O)N(c3nc4ccccc4s3)N=C2CSc2ccc(Cl)cc2)cc1	3.2µM	–
CC(=O)Nc1ccc(S(=O)(=O)NCc2ccc3c(c2)cc(C)n3C)cc1	–	–
CSc1nc(NC(C)C)nc(NC(C)C)n1	–	–
Cn1c(=O)n(CC(=O)O)c(=O)c2c1nc1n2CCCN1c1ccc(Cl)cc1	–	–
CCC(Oc1ccccc1)C(=O)Nc1ccc(S(=O)(=O)Nc2cnc3ccccc3n2)cc1 (stereo unspecified)	?	–
Cc1cn2c(=O)cc(COC(=O)c3ccc(NC(=O)COc4ccccc4C)cc3)nc2s1	–	–
N#Cc1cccc(NC(=O)CSc2ccc3c4c(cccc24)C(=O)c2ccccc2-3)c1	10µM	–
Cc1ccc2c(c1)[nH]c1c(=O)n(CCC3=CCCCC3)cnc12	20µM	–
COc1ccc(NC(=O)Cn2nnc(C(=O)Nc3ccc(C)c(F)c3)c2N)cc1Cl	–	–
O=C(Nc1sc2c(c1C(=O)NCc1ccccc1)CCCC2)c1cc(=O)c2ccccc2o1	–	–
COc1ccc(OC)c(C2NC(=O)NC(C)=C2C(=O)Nc2ccc(F)cc2)c1 (stereo unspecified)	–	–
CCCOc1ccc(/C=N/Nc2ccccc2[N+](=O)[O-])c(O)c1	10µM	–
Oc1ccccc1C1Nc2cccc3cccc(c23)N1	–	–
O=C(NCc1ccccc1)C(c1ccc(F)cc1)N(Cc1ccc2c(c1)OCO2)C(=O)Cn1nnc(-c2cccs2)n1 (stereo unspecified)	12.6µM	–
SMILES	Cruzain noTriton	Cruzain inh Det
Cc1ccc(N=c2c([N+](=O)[O-])nn(-c3ccccc3)n2O)c(C)c1	?	–
COc1ccc(C(=O)CCC(=O)Nc2ccccc2C)cc1	–	–
COc1cccc(/C=C/c2nc(C#N)c(N3CCN(C)CC3)o2)c1	3.2µM	25µM
Cc1ccccc1Nc1c(-c2cc(Br)ccc2F)nc2ccccn12	–	–
COc1ccc(C)cc1NC(=O)C(NS(=O)(=O)c1cccs1)c1ccccc1 (stereo unspecified)	–	–
CCOC(=O)c1nn(-c2ccc(OC)cc2)c(=O)c2c(N)scc12	–	–
CCc1ccccc1NC(=O)Cn1c(=O)n(Cc2ccc3c(c2)OCO3)c(=O)c2ccc(C(=O)NC3CCCCC3)cc21	–	–
CC1CCN(c2cc(N3CCC(C)CC3)c([N+](=O)[O-])cc2/C=C(\C#N)c2nn(-c3ccccc3)c(N)c2C#N)CC1	2µM	–
Cc1cccc(N(C)S(=O)(=O)c2c(C(=O)N3CCCCCC3)c(C)n(C)c2C)c1	?	–
CCC12C(=O)C(CC)(C(c3ccccc3)=C1c1ccccc1)[C@@H]1C(=O)N(c3ccc(C)cc3)C(=O)C12 (stereo partly specified)	?	–
CCOC(=O)c1cc(-c2ccccc2)sc1NC(=O)CN1C(=O)NC(CC)(c2ccc(F)cc2)C1=O (stereo unspecified)	10µM	–
CCCSc1ncc(Cl)c(C(=O)N(Cc2ccc(N(C)C)cc2)C2CCS(=O)(=O)C2)n1 (stereo unspecified)	–	–
CCn1c(SCc2nc3ccccc3s2)nnc1-c1ccccc1	–	–
COc1cc(NCCCCCCCN)c2ncccc2c1	15.8µM	–
CCC(C(=O)NCCc1cc(OC)ccc1OC)n1nc(C)c2c(C)n(-c3ccccc3)nc2c1=O (stereo unspecified)	–	–
Cc1ccc(C(=O)c2sc(Nc3ccc(F)cc3)nc2N)c(C)c1	?	–
COc1cccc(C(=O)c2c(N)c(-c3nc(-c4ccccc4)cs3)c3ccccn23)c1	10µM	–
O=C1N/C(=C/c2ccc(Br)cc2)C(O)=C1C=NCc1ccccc1	20µM	–
COc1ccccc1NC(=O)C(=O)c1cc(C)n(-c2cc(C)cc(C)c2)c1C	–	–
Nc1c(-c2nc(-c3ccc4c(c3)OCO4)cs2)c2ccccn2c1C(=O)c1ccccc1	3.98µM	–

Compound activity as filed in PubChem BioAssay.
